Experimental data reported in PubChem BioAssay (EPA / NIEHS).
Active and inactive are the calls of the source. Rule for the calls: active = hit-call score of the fitted dose curve at least 0.9, where 1 is the maximum; inactive = score below 0.9.

How the values were obtained:
[1] = read-out: Interleukin-1 alpha (IL1a), IL1A (gene 3552); assay: BSK_KF3CT_IL1a: BioMAP Diversity Plus: KF3CT Assay for Interleukin-1 alpha (IL1a) Biomarker Activity (AID 2283070); details: primary human keratinocytes with fibroblasts; actives raise or lower the signal
Outline: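 Readout is IL-1a level by ELISA, compared bidirectionally with DMSO as baseline. Cells: human keratinocytes co-cultured with foreskin fibroblasts, harvested 24 h post-dose.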

[2] = read-out: TIMP metallopeptidase inhibitor 2 (TIMP2), TIMP2 (gene 7077); assay: BSK_KF3CT_TIMP2: BioMAP Diversity Plus: KF3CT Assay for TIMP metallopeptidase inhibitor 2 (TIMP2) Biomarker Activity (AID 2283071); details: primary human keratinocytes with fibroblasts; actives raise or lower the signal
Outline: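 Measurements come from ELISA detection of TIMP-2 at 24 hours in a dosed human keratinocyte and foreskin fibroblast co-culture. DMSO serves as negative control and baseline.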

[3] = read-out: Transforming growth factor beta 1 (TGFb1), TGFB1 (gene 7040); assay: BSK_KF3CT_TGFb1: BioMAP Diversity Plus: KF3CT Assay for Transforming growth factor beta 1 (TGFb1) Biomarker Activity (AID 2283072); details: primary human keratinocytes with fibroblasts; actives raise or lower the signal
Outline: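 TGF-b1 ELISA on a 24 h dosed co-culture of human keratinocytes and foreskin fibroblasts; cytotoxicity tracked in parallel cultures by SRB staining.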

[4] = read-out: C-C motif chemokine 2 (Homo sapiens) (UniProt P13500); assay: BSK_KF3CT_MCP1: BioMAP Diversity Plus: KF3CT Assay for Monocyte Chemoattractant Protein 1 (MCP1/CCL2) Biomarker Activity (AID 2283073); details: primary human keratinocytes with fibroblasts; actives raise or lower the signal
Outline: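 Keratinocytes and foreskin fibroblasts were co-cultured, dosed with chemical, and sampled 24 h later. MCP-1 was quantified by ELISA, and the endpoint was analyzed with bidirectional fitting using DMSO as negative control.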

[5] = read-out: Matrix Metallopeptidase 9 (MMP9), MMP9 (gene 4318); assay: BSK_KF3CT_MMP9: BioMAP Diversity Plus: KF3CT Assay for Matrix Metallopeptidase 9 (MMP9) Biomarker Activity (AID 2283074); details: primary human keratinocytes with fibroblasts; actives raise or lower the signal
Outline: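 Values come from bidirectional fitting relative to DMSO of MMP-9 levels, which were measured by ELISA. Measurements were taken 24 h after chemical dosing of a keratinocyte and foreskin fibroblast co-culture.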

[6] = read-out: urokinase plasminogen activator (uPA), PLAU (gene 5328); assay: BSK_KF3CT_uPA: BioMAP Diversity Plus: KF3CT Assay for urokinase plasminogen activator (uPA) Biomarker Activity (AID 2283075); details: primary human keratinocytes with fibroblasts; actives raise or lower the signal
Outline: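 Values derive from bidirectional fitting against DMSO controls. Keratinocyte/foreskin fibroblast co-cultures received chemical; 24 h later uPA was detected by ELISA, with SRB total-protein staining in parallel wells for overt cytotoxicity.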

[7] = read-out: CD40, CD40 (gene 958); assay: BSK_LPS_CD40: BioMAP Diversity Plus: LPS Assay for CD40 Biomarker Activity (AID 2283076); details: primary human HUVEC with PBMC; actives raise or lower the signal
Outline: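 CD40 signal, measured by ELISA, is fitted in both directions relative to DMSO vehicle. The system is an LPS-driven human vascular primary co-culture of endothelial cells and PBMC, sampled 24 h after compound addition.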

[8] = read-out: E-selectin (Homo sapiens) (UniProt P16581); assay: BSK_LPS_Eselectin: BioMAP Diversity Plus: LPS Assay for Eselectin Biomarker Activity (AID 2283077); details: primary human HUVEC with PBMC; actives raise or lower the signal
Outline: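 Signal of E-selectin, detected by ELISA, served as the endpoint; cells were umbilical vein endothelium with PBMC, read 24 h after treatment. DMSO defined baseline, and both increases and decreases were fitted.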

[9] = read-out: Interleukin-8 (IL8), CXCL8 (gene 3576); assay: BSK_LPS_IL8: BioMAP Diversity Plus: LPS Assay for Interleukin-8 (IL8) Biomarker Activity (AID 2283078); details: primary human HUVEC with PBMC; actives raise or lower the signal
Outline: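 Endothelial cells and PBMC from human donors are co-cultured, treated with chemicals and LPS, then assayed for IL-8 by ELISA after 24 h. Parallel SRB staining (0.1% SRB after 10% TCA fixation, 560 nm) flags cytotoxicity.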

[10] = BSK_LPS_SRB: Viability Assessment in the BioMAP Diversity Plus: LPS Assay (AID 2283079); details: primary human HUVEC with PBMC;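 note: total protein by sulforhodamine B absorbance as a cytotoxicity measure; measured one day after compound addition; fitted in both directions against DMSO so loss or gain of signal counts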
Outline: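 Overt cytotoxicity was gauged by sulforhodamine B total-protein staining in a primary human vascular endothelial and mononuclear cell co-culture 24 h post-dosing. Activity was fitted in both directions relative to DMSO.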

[11] = read-out: Interleukin-1 alpha (IL1a), IL1A (gene 3552); assay: BSK_LPS_IL1a: BioMAP Diversity Plus: LPS Assay for Interleukin-1 alpha (IL1a) Biomarker Activity (AID 2283080); details: primary human HUVEC with PBMC; actives raise or lower the signal
Outline: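 Measured: IL-1 alpha via ELISA at 24 h in LPS-activated human umbilical vein endothelium–PBMC co-culture. Baseline: DMSO, bidirectional fitting.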

[12] = read-out: Monocyte Chemoattractant Protein-1 (MCP1), CCL2 (gene 6347); assay: BSK_LPS_MCP1: BioMAP Diversity Plus: LPS Assay for Monocyte Chemoattractant Protein-1 (MCP1) Biomarker Activity (AID 2283081); details: primary human HUVEC with PBMC; actives raise or lower the signal
Outline: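 LPS-stimulated HUVEC/PBMC co-culture; chemical, 24 h; MCP-1 by ELISA; bidirectional fit vs DMSO; cytotoxicity via SRB (0.1% stain, 10% TCA fix, 560 nm) in parallel wells.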

[13] = BSK_LPS_PGE2: BioMAP Diversity Plus: LPS Assay for Prostaglandin E2 (PGE2) Biomarker Activity (AID 2283082); details: primary human HUVEC with PBMC; actives raise or lower the signal
Outline: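 Primary human endothelial cells and blood mononuclear cells, co-cultured with LPS, receive test chemical; PGE2 ELISA follows at 24 h, with SRB-stained parallel cultures flagging cytotoxicity.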

[14] = read-out: Macrophage colony-stimulating factor (MCSF), CSF1 (gene 1435); assay: BSK_LPS_MCSF: BioMAP Diversity Plus: LPS Assay for Macrophage colony-stimulating factor (MCSF) Biomarker Activity (AID 2283083); details: primary human HUVEC with PBMC; actives raise or lower the signal
Outline: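 Compound is added to a human vascular primary co-culture of umbilical vein endothelium and blood mononuclear cells. After 24 h, M-CSF is quantified by ELISA. Signal changes are fitted in both directions against DMSO.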

[15] = read-out: Tissue Factor, F3 (gene 2152); assay: BSK_LPS_TissueFactor: BioMAP Diversity Plus: LPS Assay for Tissue Factor Biomarker Activity (AID 2283084); details: primary human HUVEC with PBMC; actives raise or lower the signal
Outline: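 In this co-culture system of umbilical vein endothelium with PBMC, stimulated with LPS, cell-surface CD142 is detected by ELISA at 24 h. Endpoint values derive from bidirectional fitting, DMSO serving as baseline.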

[16] = read-out: Vascular cell adhesion molecule 1 (VCAM1), VCAM1 (gene 7412); assay: BSK_LPS_VCAM1: BioMAP Diversity Plus: LPS Assay for Vascular cell adhesion molecule 1 (VCAM1) Biomarker Activity (AID 2283086); details: primary human HUVEC with PBMC; actives raise or lower the signal
Outline: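 Measured by ELISA: VCAM-1 in LPS-activated HUVEC/PBMC co-cultures 24 h after treatment. Values reflect bidirectional fitting with DMSO as baseline.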

[17] = read-out: CD38, CD38 (gene 952); assay: BSK_SAg_CD38: BioMAP Diversity Plus: SAg Assay for CD38 Biomarker Activity (AID 2283087); details: primary human HUVEC with PBMC; actives raise or lower the signal
Outline: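 Measures CD38 on a human endothelial/PBMC co-culture driven by SEB and TSST-1, 24 h after compound exposure, using ELISA with fluorescence detection; DMSO defines baseline for bidirectional curve fitting.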

[18] = read-out: CD40, CD40 (gene 958); assay: BSK_SAg_CD40: BioMAP Diversity Plus: SAg Assay for CD40 Biomarker Activity (AID 2283088); details: primary human HUVEC with PBMC; actives raise or lower the signal
Outline: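 Fluorescence ELISA read-out of CD40 from umbilical vein endothelium plus peripheral blood mononuclear cells, sampled 24 h after dosing. Values come from bidirectional curve fitting with DMSO as baseline.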

[19] = read-out: CD69, CD69 (gene 969); assay: BSK_SAg_CD69: BioMAP Diversity Plus: SAg Assay for CD69 Biomarker Activity (AID 2283089); details: primary human HUVEC with PBMC; actives raise or lower the signal
Outline: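 HUVEC co-cultured with PBMC were dosed with chemical, and CD69 was measured by ELISA with fluorescence read-out 24 h later. Bidirectional curve fitting used DMSO as negative control and activity baseline.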

[20] = read-out: Tumor necrosis factor (Homo sapiens) (UniProt P01375); assay: BSK_LPS_TNFa: BioMAP Diversity Plus: LPS Assay for Tumour Necrosis Factor alpha (TNFa) Biomarker Activity (AID 2283085); details: primary human HUVEC with PBMC; actives raise or lower the signal
Outline: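 ELISA-based TNFa endpoint in a human endothelial–PBMC co-culture sampled 24 h post-exposure. Curves were fitted in both directions using DMSO as baseline of activity.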

Measured: outcome

Sequence of E-selectin (Homo sapiens) (P16581 whole entry, looked up): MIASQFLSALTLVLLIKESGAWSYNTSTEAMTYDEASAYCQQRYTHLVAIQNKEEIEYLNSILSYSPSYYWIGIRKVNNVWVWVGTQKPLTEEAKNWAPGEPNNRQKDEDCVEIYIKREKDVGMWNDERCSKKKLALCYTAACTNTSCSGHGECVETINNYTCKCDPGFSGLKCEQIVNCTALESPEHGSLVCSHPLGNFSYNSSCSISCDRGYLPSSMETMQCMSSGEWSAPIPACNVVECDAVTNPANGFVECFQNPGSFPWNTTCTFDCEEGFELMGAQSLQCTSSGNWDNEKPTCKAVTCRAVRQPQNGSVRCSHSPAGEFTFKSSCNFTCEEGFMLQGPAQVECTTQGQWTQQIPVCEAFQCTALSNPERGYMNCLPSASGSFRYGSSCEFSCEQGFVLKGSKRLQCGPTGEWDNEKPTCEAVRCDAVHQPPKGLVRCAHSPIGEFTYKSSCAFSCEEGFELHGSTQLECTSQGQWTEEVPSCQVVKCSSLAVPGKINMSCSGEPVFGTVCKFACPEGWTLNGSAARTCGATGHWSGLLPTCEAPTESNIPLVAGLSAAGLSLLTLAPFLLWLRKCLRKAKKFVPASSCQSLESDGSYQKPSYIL
Sequence of Tumor necrosis factor (Homo sapiens) (P01375 whole entry, looked up): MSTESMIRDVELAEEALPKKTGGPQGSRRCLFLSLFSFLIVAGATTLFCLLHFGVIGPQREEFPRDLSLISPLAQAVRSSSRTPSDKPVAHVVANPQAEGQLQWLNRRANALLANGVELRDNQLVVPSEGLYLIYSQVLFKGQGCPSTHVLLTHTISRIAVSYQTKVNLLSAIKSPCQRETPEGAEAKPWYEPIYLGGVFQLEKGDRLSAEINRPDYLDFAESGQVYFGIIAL

COP(=O)(O)OC
inactive: [1] | [2] | [3] | [4] | [5] | [6] | [7] | [8] | [9] | [10] | [11] | [12] | [13] | [14] | [15] | [16] | [17] | [18] | [19]

O=C(O)C(Cl)Cl
inactive: [1] | [2] | [3] | [4] | [5] | [6] | [7] | [8] | [9] | [10] | [11] | [12] | [13] | [14] | [15] | [16] | [17] | [18] | [19]

CC(Cl)(Cl)C(=O)O
inactive: [1] | [2] | [3] | [4] | [5] | [6] | [7] | [8] | [9] | [10] | [11] | [12] | [13] | [14] | [15] | [20] | [16] | [17] | [18] | [19]
